The values that follow come from PubChem BioAssay AID1240 (Sanford-Burnham Center for Chemical Genomics, 2008).

About 800 (1.6%) of roughly 50,000 compounds showed an effect of 50% or more. The entries come from a sample that favours strong results as a whole.

The target of the assay is Bcl-2-like protein 10 (Homo sapiens) (UniProt Q9HD36). As to the kind of experiment: Phenotype converters, Bcl-B/TR3 peptide binding displacement, primary biochemical FP (AID 1240).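 Also: 0% = Bcl-B with tracer peptide and DMSO and 100% = tracer peptide lacking Bcl-B.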 Particulars: GST-Bcl-B / FITC-TR3 peptide fluorescence polarization; stronger effect = higher value; compound at 3.75 mg/L. (Polarisation of emitted light reports the rotation of a fluorescent probe.)
Bcl-2-like protein 10 (Homo sapiens), sequence (Q9HD36 whole entry, looked up): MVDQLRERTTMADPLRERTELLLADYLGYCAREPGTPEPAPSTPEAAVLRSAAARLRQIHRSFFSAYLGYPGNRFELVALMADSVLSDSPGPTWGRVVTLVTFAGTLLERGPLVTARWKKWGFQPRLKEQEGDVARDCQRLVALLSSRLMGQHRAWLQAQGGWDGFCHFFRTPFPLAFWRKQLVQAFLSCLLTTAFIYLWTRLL
With `CC1=C(C(=O)OCC(F)(F)F)C(c2ccccc2)NC(=O)N1` (stereo not given), the displacement is 7.2%.

Turning to `COCCOC(=O)c1ccc(NC(=O)COc2ccc3c(C)cc(=O)oc3c2)cc1`, the displacement came out at 90.3%.

Take `Oc1ccc(/C=N/Nc2nc3ccccc3s2)c(O)c1`: the displacement was 11.1%.

`Cc1ccc(OCC(=O)O/N=C(\N)Cc2ccc([N+](=O)[O-])cc2)c(C)c1`: the displacement was 5.9%.

Turning to `CCOC(=O)C1=C(O)/C(=C/c2ccc(N(C)C)cc2)SC1=Nc1cccc2ccccc12`, the displacement was found to be 168%.

For the compound `O=C(N/N=C/c1ccc(Br)c([N+](=O)[O-])c1)c1cccs1`, the displacement stood at 113%.

With `Cc1cccc(N2C(=O)/C(=C/c3ccco3)SC2=S)c1C`, the displacement worked out at 1.9%.

`CC(=O)/C=C/c1ccc(-c2cccc([N+](=O)[O-])c2)o1`: the displacement worked out at -5.2%.

Consider `N#Cc1c(-c2ccc(Br)cc2)cc(-c2ccco2)c(C#N)c1N`, for which the displacement came out at 76.9%.

Turning to `O=C(O)C(Cc1ccccc1)N1C(=O)/C(=C/c2ccc(O)cc2)SC1=S` (stereo not given), the displacement was found to be -23.7%.

`C=CCOc1ccc(/C=c2/sc3n(c2=O)C(c2ccc(OC)c(OC)c2)C(C(=O)OC)=C(C)N=3)cc1` (stereo not given): the displacement is 106%.

`CN1C(N)=NC(=O)C12COC(c1cccnc1)OC2` (stereo not given): the displacement was 7.8%.

Consider `CCn1cc(/C=C2/C(=O)NN(c3ccccc3)C2=O)c2ccccc21`, for which the displacement came out at 13.1%.

With `O=C(Nc1ccccc1F)c1cncc(Br)c1`, the displacement is 3.9%.

As to `Cc1ccccc1N1C(=O)c2cccc3c(N4CCCCC4)ccc(c23)C1=O`, the displacement was found to be 15.9%.

Consider `CCOC(=O)C1=C(C)N=c2s/c(=C\c3ccccc3OC)c(=O)n2C1c1ccc(C)cc1` (stereo not given), for which the displacement came out at -2.8%.

On to `O=CN1N=C(c2ccccc2)CC1(O)C(F)(F)F` (stereo not given), for which the displacement was found to be 13.4%.

For `COC(=O)c1cc(Cl)c(NC(=O)C(c2ccccc2)c2ccccc2)cc1OC`, the displacement was -16.6%.

Take `O=C(/C=C/c1ccc(-c2ccc(Cl)cc2)o1)c1ccccc1`: the displacement was 41.8%.

As for `COc1ccccc1NC(=O)c1ccc(Br)o1`, the displacement worked out at 1%.

Turning to `Cc1cc(NC(=O)c2cccc(F)c2)ccc1NC(=O)c1ccccc1`, the displacement was -3.3%.

With `Cc1ccc2c(nc3s/c(=C\c4cccc(Cl)c4Cl)c(=O)n32)c1C`, the displacement stood at -9.5%.

For the compound `O=C(N(c1cccc2ccccc12)C1C=CS(=O)(=O)C1)C(F)(F)F` (stereo not given), the displacement came to 66%.

`O=C1CCCc2oc3ccc(NS(=O)(=O)c4ccccc4)cc3c21`: the displacement was 2.5%.

Turning to `COc1ccc(N(CC(=O)N2CCN(c3ccccc3OC)CC2)S(=O)(=O)c2ccccc2)c(OC)c1`, the displacement was 8.6%.

As for `CSc1ccc(CN2CCN(C(=O)c3ccco3)CC2)cc1`, the displacement was -13.1%.

As to `COC(=O)C1=C(C(=O)OC)C2(OC1c1cccc(F)c1)C(=O)c1ccccc1C2=O` (stereo not given), the displacement is -0.3%.

Regarding `O=C(NCc1ccccn1)C(=O)N/N=C/c1ccccc1C(F)(F)F`, the displacement is -19.3%.

For `COc1ccccc1N1C(=O)c2cccc3c(Cl)ccc(c23)C1=O`, the displacement is 22.2%.

Take `COc1ccc(S(=O)(=O)N2CCN(C3CC4CCC3C4)CC2)cc1` (stereo not given): the displacement was -1.9%.

Consider `CC(=O)NC1=NC(=O)/C(=C\c2ccc(N(C)C)cc2)S1`, for which the displacement was -23.2%.

For `CCOC(=O)C1=C(C)NC2=C(C(=O)CC(C)(C)C2)C1c1ccc(OC(F)F)cc1` (stereo not given), the displacement was -0.2%.

On to `COc1ccc(OC(C)C(=O)Nc2ccc3c(c2)OCCO3)cc1` (stereo not given), for which the displacement was determined as -4.5%.

Turning to `COc1ccc(/C=C2\SC(=S)N(C(C)C)C2=O)cc1`, the displacement amounted to -3.9%.

As for `O=C1N=C(N=Nc2c(O)[nH]c3ccccc23)S/C1=C/c1ccc(Br)cc1`, the displacement turned out to be 8.9%.

On to `COc1ccc(OC)c2c1C(=O)c1ccccc1C2=O`, for which the displacement is 101%.

On to `CCN1C(=O)/C(=C\c2ccc(F)cc2)C(C(=O)OC)=C1C`, for which the displacement was found to be 34.2%.

Take `COc1ccc(N2C(=O)NC(=O)/C(=C/c3ccc(Sc4ccc(C)cc4)o3)C2=O)cc1`: the displacement was found to be 125%.

In the case of `Cc1ccc(S(=O)(=O)Oc2ccc(/C=C3\SC(N)=NC3=O)cc2Br)cc1`, the displacement is 1.8%.

Take `COc1ccccc1N1C(=O)NC(=O)/C(=C/c2ccc(OC)c3ccccc23)C1=O`: the displacement is 5.3%.

Regarding `COc1cccc(C2C(C(=O)Nc3ccccc3)=C(C)N=c3s/c(=C\c4ccncc4)c(=O)n32)c1` (stereo not given), the displacement is 9.6%.

As to `C=CCN1C(=O)/C(=C\c2cc(C)n(-c3ccc([N+](=O)[O-])cc3)c2C)SC1=S`, the displacement came out at 14.9%.

As for `CCN1C(=O)/C(=C\c2cccc(OCCOc3cccc(OC)c3)c2)SC1=S`, the displacement is 3.4%.

Consider `Cc1cc(/C=C2/SC(=O)NC2=O)c(C)n1-c1cccc(Cl)c1`, for which the displacement is 18.6%.

As for `O=C1N=C(N2CCOCC2)S/C1=C/c1ccc(Cl)cc1`, the displacement is -0.1%.

Consider `CC(=O)C1=C(O)C(=O)N(c2nc3ccccc3s2)C1c1ccccc1F` (stereo not given), for which the displacement was determined as -8.5%.

In the case of `O=[N+]([O-])c1ccc(-n2ncnc2-c2ccc(F)cc2)cc1`, the displacement is 10.5%.

Regarding `Fc1ccc(/C=N/Nc2nnc(-c3ccccc3)c(-c3ccccc3)n2)cc1`, the displacement was 5.2%.

Regarding `Cc1cc(N2C(=O)NC(=O)/C(=C\c3ccc(N4CCCCC4)o3)C2=O)ccc1Br`, the displacement is 55.5%.

As for `Cc1ccc(N2C(=O)c3ccc(C(=O)O)cc3C2=O)c(C)c1`, the displacement amounted to 1.6%.

Turning to `CC(/C=C/c1ccc(N(C)C)cc1)=N\N=C(/N)SC1CC(=O)N(c2ccc(F)cc2)C1=O` (stereo not given), the displacement turned out to be -8.3%.

For `COc1ccccc1/C=C1\SC(=S)N(c2c(C)n(C)n(-c3ccccc3)c2=O)C1=O`, the displacement was 1.2%.

`O=C(CSc1nc2sc3c(c2c(=O)[nH]1)CCCC3)NCc1ccccc1`: the displacement was -18.5%.

With `CC1(C)CC(NC(=S)Nc2cccc(Cl)c2)CC(C)(C)N1`, the displacement worked out at -3.3%.

Regarding `COc1ccc(OC)c(/C=C2/SC(NC(C)=O)=NC2=O)c1`, the displacement came out at 156%.

For the compound `Cc1ccc(-n2nc3cc(C)c(NC(=O)c4cccc(Cl)c4)cc3n2)cc1`, the displacement was -4.2%.

As for `CCOc1ccc(-c2cc(OCC)c3c(C)oc(C)c3c(=[O+]CC)c2)cc1`, the displacement was 2.4%.

In the case of `Cc1ccccc1N1C(=O)c2ccc(C(=O)O)cc2C1=O`, the displacement came out at -3.3%.

On to `O=C(O)CCC(=O)Nc1ccc(F)cc1`, for which the displacement is -7.3%.

For the compound `O=C(CCCN1C(=O)/C(=C\c2ccc(F)cc2)SC1=S)Nc1cc([N+](=O)[O-])ccc1O`, the displacement came out at 114%.

`N#CC(C#N)=Cc1cn(-c2ccccc2)nc1-c1ccc(-c2ccc([N+](=O)[O-])cc2)o1`: the displacement was -5.9%.

In the case of `CCOc1cc(OCC)cc(C(=O)Nc2ccc3oc(-c4ccc(OC)cc4)nc3c2)c1`, the displacement was 4.2%.

As for `Cc1[nH]c(=O)c(C(=O)/C=C/c2ccccc2Cl)c2c1CCCC2`, the displacement is 11%.

For the compound `COc1cc(/C=C2/C(=O)NC(=O)N(c3ccccc3)C2=O)ccc1OCC(=O)O`, the displacement is 6.2%.

As to `CCN1C(=O)/C(=C\c2cc(Cl)c(OCCOc3cccc(OC)c3)c(OC)c2)SC1=S`, the displacement was found to be 2.9%.

With `Cc1c(Nc2nc3nonc3nc2Nc2cccc(Cl)c2)c(=O)n(-c2ccccc2)n1C`, the displacement amounted to 10%.

With `CCOC(=O)c1cnn(-c2ccccc2)c1NC(=O)c1ccccc1`, the displacement is 2.4%.

Turning to `COC(=O)c1c(C)oc2ccc(OCc3c(F)cccc3Cl)cc12`, the displacement was 91%.

Take `O=C(COc1ccc(Cl)cc1Cl)N1CCN(C(=O)COc2ccc(Cl)cc2Cl)CC1`: the displacement stood at 2%.

Regarding `O=C(/C=C\Nc1ccc2c(c1)OCO2)c1ccc2c(c1)OCO2`, the displacement stood at 104%.

Take `CS(=O)(=O)N(Cc1ccc(Cl)cc1)c1ccc(C(=O)NCc2ccco2)cc1`: the displacement was -14.6%.

`COc1cccc(-n2c(O)c(C(c3ccccn3)c3c(O)n(-c4cccc(OC)c4)c(=O)[nH]c3=O)c(=O)[nH]c2=O)c1`: the displacement worked out at 67.7%.

Consider `O=C(/C=C/c1ccccc1)Nc1nnc(-c2ccncc2)s1`, for which the displacement was -6%.

Take `CC(C)NC(=O)C1CC1(c1ccccc1)c1ccccc1` (stereo not given): the displacement worked out at 4.7%.

As to `CCN(CC)c1ccc(/C=C2\SC(=S)N(CCc3ccccc3)C2=O)cc1`, the displacement was 86%.
